# High-throughput results as filed in PubChem.
# NS1 function inh: influenza NS1 inhibition; Potency, µM (top dose mostly 46.1 µM), inactives show at the highest dose activity, positive = more growth; hit rate 0.4% among 270,000; AID 2326; further: potency means the concentration at half of the fitted maximal effect; actives are rising curves; nearly all actives have a fitted effect of over 50% in size
#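 Growth recovery, yeast-based: influenza A NS1 expressed in S. cerevisiae causes slow growth, and suppressors are detected by OD600. The parent strain without NS1 is used as positive control.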
# Cycloheximide cs: affects cycloheximide protein synthesis inhibition readout, counter-screen. cell reporter, cycloheximide protein synthesis inhibition counterscreen. max response, %. hit rate 12% among 300,000; in the data active means max response mostly above about 13%, no sharp cut-off; inactive means mostly below about 14%; further: read at 38.3 µM for the half of the compounds with a filed dose; 0% is about no effect
# SARS PLP yeast: blocks SARS-CoV papain-like protease in a yeast assay. S. cerevisiae expressing SARS-CoV PLpro, growth rescue. Potency, µM (titrated, usually from 32.9 µM), inactives show at the top dose activity, positive = growth rescue, hits mostly activators. hit rate 0.19% among 330,000. AID 485353; further: potency means the concentration at half of the fitted maximal effect; 0% is about no effect; nearly all actives have a fitted effect of over 55% in size
# Shiga toxin inh: Shiga toxin inhibition. Vero cells, Shiga toxin protein synthesis inhibition reporter. inhibition, % at 38.7 µM. hit rate 9.2% among 290,000; in the data active means inhibition mostly above about 28%, no sharp cut-off; inactive means mostly below about 43%; further: 0% is about no effect
# Active calls of the source: *; i = inactive; ? = inconclusive; . = no result shown; ! = not confirmed by another sample. An excerpt weighted towards active compounds, which were near 12% of everything screened. Unless noted, the call rests on the fitted dose curve.
SMILES,NS1 function inh,Cycloheximide cs,SARS PLP yeast,Shiga toxin inh
CS(=O)(=O)c1ccc(C(=O)Nc2ccccc2Cl)cc1,-3.3%,13.9,0.2%,13.1
O=C(c1noc2c1CCCC2)N1CCN(C(c2ccccc2)c2ccccc2)CC1,-19.1%,-2.7,-4.4%,13.3
Cc1cc(C(=O)CCC(=O)NC(C)c2ccc(S(N)(=O)=O)cc2)c(C)s1 (stereo not given),.,.,-1.7%,.
CC(=O)c1ccc(NC(=S)NC(=O)/C=C/c2ccco2)cc1,29.2%,27.3*,5.5%,.
COC(=O)c1cccc(Nc2ncnc3ccc(C)cc23)c1,-46.9%,-3.1,-11.1%,-12.7
COc1ccc(C(=O)NCC(=O)OCC(=O)Nc2cc([N+](=O)[O-])ccc2F)cc1,.,-9.8,2.1%,14.6
COc1cc2c(c(OC)c1OC)-c1ccc(OC)c(=O)cc1[C@@H](NC=O)CC2,.,-9.6,.,-11.8
O=[N+]([O-])c1cc(-c2nnc(-c3ccccc3)o2)ccc1Oc1ccc(Cl)cc1,8.7%,32.3*,6.7%,60.7*
O=C(N/N=C1\CCCc2ccccc21)c1cccc(Br)c1,.,38.2*,-4.0%,58.6*
c1coc(-c2nc(-c3ccncc3)no2)c1,4.9%,48.8*,-5.1%,71.2*
CCN(CC)C(=O)Oc1ccnc2cc(Cl)ccc12,-8.1%,-1.5,0.4%,-20.2
Cc1cccc(OCc2nnc(SCC(=O)NC3CCCC3)n2C)c1,10.4%,-2.5,-1.5%,9.3
Cc1ccc(SCC(=O)N2CCN(S(=O)(=O)c3cccs3)CC2)cc1,.,.,-0.9%,.
COc1ccccc1C1=NNC(=Nc2cccc(S(=O)(=O)N(C)C)c2)SC1,?,3.4,-2.6%,-4.7
Cn1c(Cl)c(/C=N/OC(=O)c2ccccc2Cl)c2ccccc21,-3.1%,14.4*,-4.5%,23.7
COc1ccc(S(=O)(=O)N(C)c2ccc(C(=O)N3CCC(C(N)=O)CC3)cc2)cc1OC,-0.6%,-2.6,0.0%,-9.3
O=C(NC1CCCCC1)N1CCCC1,-1.0%,-2.3,6.3%,15.0
O=C(CCS(=O)(=O)Cc1ccc(Cl)cc1)NCCc1ccccc1,.,18.8*,-3.3%,14.9
O=C(NC1CC1)c1sc2cc(F)ccc2c1Cl,.,.,-6.1%,.
CN(CC(=O)Nc1ccc(N2CCOCC2)cc1)C(=O)C1CCCC1,.,6.8,-0.1%,-3.8
CCOC(=O)C1(Cc2ccccc2)CCCN(C(=O)c2ccc(-n3ccnc3)cc2)C1 (stereo not given),-7.5%,25.8*,18.2%,42.2*
COC(=O)c1nnc(-c2ccccc2)nc1OC,-1.3%,4.7,-4.3%,-9.1
COc1cccc(NC(=O)c2ccc(CN3CCOCC3)cc2)c1,-0.2%,22.3*,7.3%,32.7
CCN(CC)CC(=O)Nc1ccc(C)cc1Br,3.4%,26.7*,8.7%,40.3*
COc1cccc(OCc2ccc(C(=O)NCC3CCCO3)cc2)c1 (stereo not given),-15.9%,27.8*,-8.2%,36.6*
SMILES,NS1 function inh,Cycloheximide cs,SARS PLP yeast,Shiga toxin inh
COc1ccc(C2(CNC(=O)c3ccc(N)cc3)CCCC2)cc1,17.1%,-2.9,-7.1%,.
COc1cc(NCCC(=O)O)c2ncccc2c1,0.7%,.,.,.
O=C1C(Cl)=C(NCCc2ccccc2)C(=O)N1CCc1ccccc1,10.1%,5.7,0.6%,9.1
CCC(C(=O)O)n1c2ccccc2c2cn[nH]c(=O)c21 (stereo not given),8.6%,-1.9,-1.2%,14.6
Cn1cc([N+](=O)[O-])c(C(=O)Nc2nc(-c3ccc(Cl)cc3)cs2)n1,0.6%,17.2*,-4.9%,-40.7
O=C(NCc1ccc2c(c1)OCO2)c1cc(-c2ccccc2Cl)on1,-22.0%,3.6,-4.4%,19.1
Cn1c(SCc2cccc(F)c2)nnc1-c1ccncc1,3.2%,-1.8,0.8%,-7.7
Cc1ccc(C(=O)NC(=S)NCCCN2CCOCC2)cc1,2.2%,20.3,1.1%,50.4*
CS(=O)c1ccccc1-c1nc(-c2ccc(Cl)cc2)no1 (stereo not given),.,48.3*,-0.6%,65.9*
COc1c(C)cccc1C(=O)Nc1ccc(CN2CCOCC2)cc1,-8.0%,47.1*,1.9%,44.5*
CSc1ccc(C2C(C(=O)c3ccco3)=C(O)C(=O)N2c2nnc(SC)s2)cc1 (stereo not given),16.6%,36.2*,-0.8%,74.9*
OC[C@@H]1[C@@H](c2ccc(F)cc2)C(c2cccc(Cl)c2)=NN1c1ccccc1,.,-2.6,-78.0%,i
Brc1ccc(CSc2nnc3ccccn23)cc1,.,25.6*,0.9%,49.7*
Cc1nc2ccccn2c1-c1csc(NCc2ccco2)n1,-41.1%,15.1*,-4.5%,16.9
O=C1CCCCN1CCCC(=O)N1CCCC(Nc2ccc(F)c(F)c2)C1 (stereo not given),22.8%,7.5,2.9%,-31.2
CCC(=O)N1CCN(c2ccc(NC(=O)c3ccc4ccccc4c3)cc2)CC1,-1.4%,8.0,1.1%,21.0
O=C(NCCc1cccc(Cl)c1)c1cccnc1,-9.9%,57.0*,3.2%,142.5*
O=C(Nc1nccs1)c1ccc(NC(=O)c2ccco2)cc1,-53.9%,46.6*,-4.6%,85.7*
COc1cccc(C(=O)Nc2ccc3c(c2)C(=O)c2ccccc2C3=O)c1,-3.0%,31.1*,-8.0%,37.6*
CC(=O)Nc1ccc(N=NN2CCOCC2)cc1,.,46.1*,11.2µM*,73.2*
Cc1ccc(NC(=O)COC(=O)CNC(=O)c2ccc(Br)cc2)c(C)c1,-6.5%,6.7,6.8%,22.1
Cn1ncc2c(NCc3ccccc3)ncnc21,-17.4%,13.1*!,4.2%,7.8
COc1ccc(OC)c(NC(=O)CN2CCc3ccccc3C2)c1,-16.3%,-10.1,-7.9%,-8.1
COc1ccc(CCNC(=O)c2cc(-c3ccccc3)on2)cc1OC,-5.4%,4.1,2.4%,9.7
Cc1ccc(CNC(=O)COc2ccc(C)nc2[N+](=O)[O-])cc1,-0.3%,-2.7,3.4%,-8.6
SMILES,NS1 function inh,Cycloheximide cs,SARS PLP yeast,Shiga toxin inh
CCc1ccc(NC(=O)c2noc3c2CCc2ccccc2-3)cc1,-5.6%,10.1,4.8%,27.4
Cc1ccc(N2C(=O)NC(=O)/C(=C\C=C\c3ccco3)C2=O)cc1C,28.8%,17.8*,-6.6%,12.3
COc1ccccc1CCc1nnc(CCC(=O)NCC2CCCO2)o1 (stereo not given),-1.0%,3.5,-0.3%,7.5
COCc1c(C(=O)N/N=C/c2ccc(C)o2)nnn1-c1nonc1N,9.0%,-4.4,0.7%,19.9
CCOC(=O)C1(Cc2ccccc2)CCCN(C(=O)c2cn[nH]c2)C1 (stereo not given),16.6%,-2.3,-0.1%,-6.3
O=C(O)c1cccc(NS(=O)(=O)c2cc(S(=O)(=O)c3ccc(Cl)cc3)ccc2Cl)c1,-11.9%,6.0,-4.9%,-2.6
COC(=O)C(C(=O)OC)c1ccc(N)cc1,3.2%,-0.8,-2.3%,-18.5
CNc1nc(-c2ccc3c(c2)CCN3S(=O)(=O)c2ccccc2)c(C)s1,9.7%,-2.3,-3.0%,1.2
CCN(CC)c1nc(-c2ccc(C(=O)NN)cc2)nc(-c2ccc(C(=O)NN)cc2)n1,?,-2.2,0.6%,-4.0
CC(CCc1ccccc1)NC(=O)COC(=O)C(CCC(N)=O)NC(=O)c1ccc(F)cc1 (stereo not given),.,.,-5.3%,.
Cc1cccnc1NC(=S)NC(=O)c1cncc(Br)c1,3.1%,35.2*,1.2%,91.4*
COc1cc(NC(=S)Nc2ccc3c(c2)OCCO3)cc(OC)c1OC,5.7%,32.3*,1.0%,68.5*
Cc1ccc(NC(=O)c2noc3c2CCCCC3)cc1,-33.1%,67.0*,0.8%,82.9*
COc1ccc(OC)c(NC(=O)C2CCN(S(=O)(=O)c3ccc4c(c3)CC(C)N4C(C)=O)CC2)c1 (stereo not given),12.5%,-1.7,-4.6%,9.1
COCc1ccc(C(=O)N2CCCC(N(C)CCc3ccc(OC)c(OC)c3)C2)s1 (stereo not given),-1.4%,-1.1,?,-41.3
